What was measured:
Test in all cases: DAPPL (digital affinity profiling via proximity ligation, sequencing); 10 mM Tris-HCl pH 7.5, 50 mM NaCl, 1 mM DTT, 4% glycerol, room temperature, 30 min; GST-TFs on glutathione beads, 16-mer random dsDNA library, 0.1% formaldehyde crosslink after washing; high values mean tight binding
FEV = target: T1, FEV (Homo sapiens, UniProt Q99581 1-238); details: protein: recombinant; tags: N-terminal GST; dsDNA, one strand shown
T1 sequence: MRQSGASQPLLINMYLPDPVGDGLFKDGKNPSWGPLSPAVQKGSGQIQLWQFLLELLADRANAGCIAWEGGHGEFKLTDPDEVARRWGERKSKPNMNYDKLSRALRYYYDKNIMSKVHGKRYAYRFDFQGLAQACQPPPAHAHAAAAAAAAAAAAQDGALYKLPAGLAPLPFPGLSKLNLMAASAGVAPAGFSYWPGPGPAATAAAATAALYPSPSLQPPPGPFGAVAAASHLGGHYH
In short: (§1)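 After expression in yeast as GST fusions, human transcription factors were bound to glutathione beads, DNA-barcoded and mixed with a tag-only sample. The pools were incubated with 200 nmole of a 16-mer random double-stranded DNA library in Tris/NaCl/DTT/glycerol buffer (30 min, room temperature), washed and crosslinked with 0.1% formaldehyde. Proximity ligation with BsaI/T4 ligase ran for 1 h at 37 °C, before PCR amplification and sequencing on an Illumina NextSeq500. Binding signal is a hexamer's read frequency for a factor divided by its frequency for the tag-only sample.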

ETV5 = ETV5 (Homo sapiens, UniProt P41161 1-510); details: protein: recombinant; tags: N-terminal GST; dsDNA, one strand shown
In short: as §1

HSF1 = HSF1 (Homo sapiens, UniProt Q00613 1-529); details: protein: recombinant; tags: N-terminal GST; chain copies: 3; dsDNA, one strand shown
In short: as §1

SPIC = target: T2, SPIC (Homo sapiens, UniProt Q8N5J4 1-248); details: protein: recombinant; tags: N-terminal GST; dsDNA, one strand shown
T2 sequence: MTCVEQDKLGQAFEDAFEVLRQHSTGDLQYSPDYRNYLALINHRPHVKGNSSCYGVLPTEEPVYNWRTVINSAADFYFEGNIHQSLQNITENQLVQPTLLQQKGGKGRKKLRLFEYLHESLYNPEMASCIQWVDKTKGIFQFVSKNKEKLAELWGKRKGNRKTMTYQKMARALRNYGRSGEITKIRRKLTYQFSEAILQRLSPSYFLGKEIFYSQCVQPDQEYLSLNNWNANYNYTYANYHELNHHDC
In short: as §1

ELF4 = ELF4 (Homo sapiens, UniProt Q99607 1-663); details: protein: recombinant; tags: N-terminal GST; dsDNA, one strand shown
In short: as §1

ELK4 = target: T3, ELK4 (Homo sapiens, UniProt P28324-2 1-405); details: protein: recombinant; tags: N-terminal GST; dsDNA, one strand shown
T3 sequence: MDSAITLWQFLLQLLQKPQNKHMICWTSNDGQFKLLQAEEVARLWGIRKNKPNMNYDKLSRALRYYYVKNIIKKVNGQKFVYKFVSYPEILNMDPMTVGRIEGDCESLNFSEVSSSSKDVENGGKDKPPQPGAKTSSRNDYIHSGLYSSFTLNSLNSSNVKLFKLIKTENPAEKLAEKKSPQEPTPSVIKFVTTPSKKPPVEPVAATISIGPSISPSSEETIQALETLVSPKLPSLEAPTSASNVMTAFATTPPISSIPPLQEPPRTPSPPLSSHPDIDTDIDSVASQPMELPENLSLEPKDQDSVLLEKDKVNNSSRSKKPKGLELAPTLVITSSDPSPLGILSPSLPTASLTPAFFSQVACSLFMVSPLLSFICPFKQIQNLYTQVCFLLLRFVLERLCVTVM
In short: as §1

ETV2 = target: T4, ETV2 (Homo sapiens, UniProt O00321 1-342); details: protein: recombinant; tags: N-terminal GST; dsDNA, one strand shown
T4 sequence: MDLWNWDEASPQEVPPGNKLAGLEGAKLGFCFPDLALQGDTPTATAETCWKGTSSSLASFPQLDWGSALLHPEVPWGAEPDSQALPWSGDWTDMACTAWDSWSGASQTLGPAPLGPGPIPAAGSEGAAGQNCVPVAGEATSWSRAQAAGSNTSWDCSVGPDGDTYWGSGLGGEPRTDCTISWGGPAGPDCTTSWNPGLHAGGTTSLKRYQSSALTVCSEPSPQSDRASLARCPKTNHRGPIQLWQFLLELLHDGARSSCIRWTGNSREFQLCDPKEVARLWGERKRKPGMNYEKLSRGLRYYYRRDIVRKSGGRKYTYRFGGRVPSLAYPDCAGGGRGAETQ
In short: as §1

ELF3 = target: T5, ELF3 (Homo sapiens, UniProt P78545 1-371); details: protein: recombinant; tags: N-terminal GST; dsDNA, one strand shown
T5 sequence: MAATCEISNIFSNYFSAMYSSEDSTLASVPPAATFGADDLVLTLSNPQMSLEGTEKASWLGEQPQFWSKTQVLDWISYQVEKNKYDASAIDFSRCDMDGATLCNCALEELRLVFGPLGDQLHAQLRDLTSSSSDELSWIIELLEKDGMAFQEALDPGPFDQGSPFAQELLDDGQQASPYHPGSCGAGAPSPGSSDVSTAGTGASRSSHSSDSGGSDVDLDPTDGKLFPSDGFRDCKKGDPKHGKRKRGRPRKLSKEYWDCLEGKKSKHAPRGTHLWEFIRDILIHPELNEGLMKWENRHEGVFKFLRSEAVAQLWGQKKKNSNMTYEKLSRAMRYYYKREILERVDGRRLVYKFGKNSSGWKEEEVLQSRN
In short: as §1

CRX = CRX (Homo sapiens, UniProt O43186 1-299); details: protein: recombinant; tags: N-terminal GST; dsDNA, one strand shown
In short: as §1

ETV1 = ETV1 (Homo sapiens, UniProt P50549 1-477); details: protein: recombinant; tags: N-terminal GST; dsDNA, one strand shown
In short: as §1

ERF = target: T6, ERF (Homo sapiens, UniProt P50548 1-548); details: protein: recombinant; tags: N-terminal GST; dsDNA, one strand shown
T6 sequence: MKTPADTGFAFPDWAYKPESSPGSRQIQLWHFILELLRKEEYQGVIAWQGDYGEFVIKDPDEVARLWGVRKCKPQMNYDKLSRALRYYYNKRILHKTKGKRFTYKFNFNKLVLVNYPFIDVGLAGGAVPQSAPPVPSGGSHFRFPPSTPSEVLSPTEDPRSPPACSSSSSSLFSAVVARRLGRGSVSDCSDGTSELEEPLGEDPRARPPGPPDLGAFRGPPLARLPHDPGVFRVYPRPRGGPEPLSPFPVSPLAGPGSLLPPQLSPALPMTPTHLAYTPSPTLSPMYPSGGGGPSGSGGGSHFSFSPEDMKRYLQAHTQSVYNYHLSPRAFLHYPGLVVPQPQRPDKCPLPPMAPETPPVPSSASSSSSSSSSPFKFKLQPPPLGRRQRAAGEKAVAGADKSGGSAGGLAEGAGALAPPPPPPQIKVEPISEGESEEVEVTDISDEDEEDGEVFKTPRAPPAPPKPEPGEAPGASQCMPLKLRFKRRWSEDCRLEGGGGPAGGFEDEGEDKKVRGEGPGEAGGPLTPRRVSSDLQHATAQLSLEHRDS
In short: as §1

ETV3L = target: T7, ETV3L (Homo sapiens, UniProt Q6ZN32 1-361); details: protein: recombinant; tags: N-terminal GST; dsDNA, one strand shown
T7 sequence: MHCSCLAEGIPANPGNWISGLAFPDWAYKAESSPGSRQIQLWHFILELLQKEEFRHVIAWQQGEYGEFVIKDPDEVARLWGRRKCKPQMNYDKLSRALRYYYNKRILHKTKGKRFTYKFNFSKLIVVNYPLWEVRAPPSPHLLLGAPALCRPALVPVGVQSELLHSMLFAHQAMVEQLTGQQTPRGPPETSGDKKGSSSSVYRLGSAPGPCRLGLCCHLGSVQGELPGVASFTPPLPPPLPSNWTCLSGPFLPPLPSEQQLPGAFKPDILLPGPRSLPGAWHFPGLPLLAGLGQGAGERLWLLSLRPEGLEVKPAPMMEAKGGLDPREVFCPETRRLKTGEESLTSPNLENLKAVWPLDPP
In short: as §1

ETS2 = target: T8, ETS2 (Homo sapiens, UniProt P15036 1-469); details: protein: recombinant; tags: N-terminal GST; dsDNA, one strand shown
T8 sequence: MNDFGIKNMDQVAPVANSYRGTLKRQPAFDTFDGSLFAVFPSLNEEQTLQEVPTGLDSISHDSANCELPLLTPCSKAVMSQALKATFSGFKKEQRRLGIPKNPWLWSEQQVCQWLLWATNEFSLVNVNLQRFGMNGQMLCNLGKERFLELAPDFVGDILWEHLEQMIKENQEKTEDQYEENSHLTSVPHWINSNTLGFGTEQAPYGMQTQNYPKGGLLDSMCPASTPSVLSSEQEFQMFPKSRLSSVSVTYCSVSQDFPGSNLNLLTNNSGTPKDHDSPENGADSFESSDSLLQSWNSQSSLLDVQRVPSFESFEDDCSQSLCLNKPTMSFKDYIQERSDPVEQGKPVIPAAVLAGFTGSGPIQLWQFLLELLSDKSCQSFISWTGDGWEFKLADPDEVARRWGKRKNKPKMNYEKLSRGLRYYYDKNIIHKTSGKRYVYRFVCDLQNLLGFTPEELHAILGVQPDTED
In short: as §1

SPDEF = target: T9, SPDEF (Homo sapiens, UniProt O95238 1-335); details: protein: recombinant; tags: N-terminal GST; dsDNA, one strand shown
T9 sequence: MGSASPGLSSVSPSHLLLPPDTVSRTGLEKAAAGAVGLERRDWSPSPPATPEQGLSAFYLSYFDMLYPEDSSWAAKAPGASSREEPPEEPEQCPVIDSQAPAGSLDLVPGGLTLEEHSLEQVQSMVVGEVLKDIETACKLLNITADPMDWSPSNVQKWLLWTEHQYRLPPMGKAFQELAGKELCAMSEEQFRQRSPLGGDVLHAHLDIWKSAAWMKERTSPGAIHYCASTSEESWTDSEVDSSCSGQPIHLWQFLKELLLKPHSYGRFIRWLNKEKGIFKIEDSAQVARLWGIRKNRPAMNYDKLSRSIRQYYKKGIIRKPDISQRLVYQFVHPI
In short: as §1

ETV7 = target: T10, ETV7 (Homo sapiens, UniProt Q9Y603 1-341); details: protein: recombinant; tags: N-terminal GST; dsDNA, one strand shown
T10 sequence: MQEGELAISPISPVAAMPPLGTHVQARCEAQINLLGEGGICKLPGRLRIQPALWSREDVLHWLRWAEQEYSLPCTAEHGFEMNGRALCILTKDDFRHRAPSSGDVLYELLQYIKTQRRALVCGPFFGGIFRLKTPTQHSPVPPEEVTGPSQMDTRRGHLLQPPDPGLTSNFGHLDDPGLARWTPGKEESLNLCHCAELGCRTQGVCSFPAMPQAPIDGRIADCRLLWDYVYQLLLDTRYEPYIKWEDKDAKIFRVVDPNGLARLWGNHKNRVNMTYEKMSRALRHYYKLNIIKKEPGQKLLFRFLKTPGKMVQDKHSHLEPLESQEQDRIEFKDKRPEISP
In short: as §1

ELF5 = target: T11, ELF5 (Homo sapiens, UniProt Q9UKW6-2 1-255); details: protein: recombinant; tags: N-terminal GST; dsDNA, one strand shown
T11 sequence: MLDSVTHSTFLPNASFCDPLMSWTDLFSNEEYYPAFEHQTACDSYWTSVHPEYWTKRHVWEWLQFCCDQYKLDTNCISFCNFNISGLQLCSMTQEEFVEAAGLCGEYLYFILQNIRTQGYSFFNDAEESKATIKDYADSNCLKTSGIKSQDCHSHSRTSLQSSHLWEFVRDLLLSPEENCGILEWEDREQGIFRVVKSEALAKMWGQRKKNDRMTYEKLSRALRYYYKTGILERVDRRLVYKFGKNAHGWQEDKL
In short: as §1

ETV3 = target: T12, ETV3 (Homo sapiens, UniProt P41162-2 1-143); details: protein: recombinant; tags: N-terminal GST; dsDNA, one strand shown
T12 sequence: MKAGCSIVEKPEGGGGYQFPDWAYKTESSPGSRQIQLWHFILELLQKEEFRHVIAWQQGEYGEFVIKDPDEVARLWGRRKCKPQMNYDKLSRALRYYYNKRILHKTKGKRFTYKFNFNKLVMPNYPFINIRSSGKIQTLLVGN
In short: as §1

ETV6 = ETV6 (Homo sapiens, UniProt P41212 1-452); details: protein: recombinant; tags: N-terminal GST; dsDNA, one strand shown
In short: as §1

Chain of ETV5 (P41161 whole entry): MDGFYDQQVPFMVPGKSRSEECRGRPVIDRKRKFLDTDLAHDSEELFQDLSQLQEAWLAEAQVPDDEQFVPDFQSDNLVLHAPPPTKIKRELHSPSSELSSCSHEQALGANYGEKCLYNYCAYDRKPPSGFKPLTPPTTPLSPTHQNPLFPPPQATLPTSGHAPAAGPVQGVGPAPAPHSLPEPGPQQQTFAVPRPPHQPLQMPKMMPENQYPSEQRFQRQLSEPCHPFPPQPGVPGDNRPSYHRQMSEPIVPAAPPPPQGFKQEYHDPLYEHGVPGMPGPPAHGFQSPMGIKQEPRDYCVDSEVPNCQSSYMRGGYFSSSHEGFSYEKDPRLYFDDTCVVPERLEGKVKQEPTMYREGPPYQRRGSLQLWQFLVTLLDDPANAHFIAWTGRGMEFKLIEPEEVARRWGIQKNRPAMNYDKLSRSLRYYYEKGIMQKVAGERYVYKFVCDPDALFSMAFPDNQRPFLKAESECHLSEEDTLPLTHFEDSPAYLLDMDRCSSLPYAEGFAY
Chain of CRX (O43186 whole entry): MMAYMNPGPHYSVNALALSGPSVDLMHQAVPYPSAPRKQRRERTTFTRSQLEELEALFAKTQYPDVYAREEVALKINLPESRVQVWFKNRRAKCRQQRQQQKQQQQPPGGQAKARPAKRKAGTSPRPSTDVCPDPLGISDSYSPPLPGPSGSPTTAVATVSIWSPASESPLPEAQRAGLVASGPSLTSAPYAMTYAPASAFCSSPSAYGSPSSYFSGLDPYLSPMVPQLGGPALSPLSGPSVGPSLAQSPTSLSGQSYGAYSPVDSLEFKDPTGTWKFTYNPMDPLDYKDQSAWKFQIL
Chain of HSF1 (Q00613 whole entry): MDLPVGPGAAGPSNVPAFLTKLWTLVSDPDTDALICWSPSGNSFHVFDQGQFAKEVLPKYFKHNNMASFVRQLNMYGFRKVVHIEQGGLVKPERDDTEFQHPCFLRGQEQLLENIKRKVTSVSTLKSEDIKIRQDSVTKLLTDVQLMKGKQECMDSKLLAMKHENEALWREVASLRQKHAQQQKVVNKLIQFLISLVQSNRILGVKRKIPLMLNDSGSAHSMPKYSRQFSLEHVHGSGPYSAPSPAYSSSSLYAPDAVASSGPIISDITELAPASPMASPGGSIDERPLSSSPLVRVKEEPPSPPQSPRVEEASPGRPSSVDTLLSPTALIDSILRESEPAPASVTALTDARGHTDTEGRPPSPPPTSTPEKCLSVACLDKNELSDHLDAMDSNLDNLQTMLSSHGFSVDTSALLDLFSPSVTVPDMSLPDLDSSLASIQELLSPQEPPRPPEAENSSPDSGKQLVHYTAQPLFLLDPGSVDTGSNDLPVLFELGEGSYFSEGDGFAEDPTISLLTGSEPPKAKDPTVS
Chain of ETV1 (P50549 whole entry): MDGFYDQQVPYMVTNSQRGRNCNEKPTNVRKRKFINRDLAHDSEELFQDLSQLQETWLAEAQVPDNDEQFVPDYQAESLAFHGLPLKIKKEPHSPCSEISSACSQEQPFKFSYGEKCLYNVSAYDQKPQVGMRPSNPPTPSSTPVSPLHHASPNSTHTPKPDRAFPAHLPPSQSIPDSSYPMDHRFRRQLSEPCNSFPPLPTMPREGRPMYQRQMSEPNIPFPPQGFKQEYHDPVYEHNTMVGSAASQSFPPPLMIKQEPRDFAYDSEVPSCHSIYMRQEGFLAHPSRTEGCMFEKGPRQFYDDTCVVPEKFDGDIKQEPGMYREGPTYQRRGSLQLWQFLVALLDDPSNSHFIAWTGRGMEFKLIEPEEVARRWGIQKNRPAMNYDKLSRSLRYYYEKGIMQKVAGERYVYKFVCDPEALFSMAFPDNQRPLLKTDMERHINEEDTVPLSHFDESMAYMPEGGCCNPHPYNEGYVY
Chain of ETV6 (P41212 whole entry): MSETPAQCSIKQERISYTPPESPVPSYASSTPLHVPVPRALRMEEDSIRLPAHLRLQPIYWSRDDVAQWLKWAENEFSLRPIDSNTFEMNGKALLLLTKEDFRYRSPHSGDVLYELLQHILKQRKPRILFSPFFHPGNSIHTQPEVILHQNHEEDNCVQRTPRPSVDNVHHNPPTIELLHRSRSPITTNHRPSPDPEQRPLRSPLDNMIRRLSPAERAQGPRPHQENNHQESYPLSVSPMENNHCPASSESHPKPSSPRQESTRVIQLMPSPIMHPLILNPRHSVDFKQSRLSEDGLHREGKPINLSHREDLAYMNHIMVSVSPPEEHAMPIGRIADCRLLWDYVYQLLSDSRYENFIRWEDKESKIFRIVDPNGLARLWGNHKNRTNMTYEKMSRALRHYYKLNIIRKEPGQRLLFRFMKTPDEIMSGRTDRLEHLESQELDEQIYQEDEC
Chain of ELF4 (Q99607 whole entry): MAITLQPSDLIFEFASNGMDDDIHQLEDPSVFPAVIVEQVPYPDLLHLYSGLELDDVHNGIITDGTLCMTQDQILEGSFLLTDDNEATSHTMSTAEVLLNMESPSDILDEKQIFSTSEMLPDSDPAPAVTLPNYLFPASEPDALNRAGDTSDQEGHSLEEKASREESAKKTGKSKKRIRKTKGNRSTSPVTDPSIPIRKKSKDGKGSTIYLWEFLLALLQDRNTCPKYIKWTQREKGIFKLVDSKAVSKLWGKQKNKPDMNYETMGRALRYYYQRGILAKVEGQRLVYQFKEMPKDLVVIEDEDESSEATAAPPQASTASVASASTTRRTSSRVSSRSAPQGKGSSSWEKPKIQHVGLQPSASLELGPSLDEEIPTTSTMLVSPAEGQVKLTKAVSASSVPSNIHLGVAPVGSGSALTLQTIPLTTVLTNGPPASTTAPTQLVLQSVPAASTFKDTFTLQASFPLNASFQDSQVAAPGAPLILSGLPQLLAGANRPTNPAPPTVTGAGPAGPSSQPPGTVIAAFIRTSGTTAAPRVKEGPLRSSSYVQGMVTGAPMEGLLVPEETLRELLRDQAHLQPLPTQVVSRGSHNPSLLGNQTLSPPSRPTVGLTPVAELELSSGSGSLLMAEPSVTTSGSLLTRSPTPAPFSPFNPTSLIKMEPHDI

CTCCAA
binding signal (FEV): 1.29 fold enrichment (6-mer frequency, TF over GST control) | binding signal (ETV5): 1.3 fold enrichment (6-mer frequency, TF over GST control) | binding signal (HSF1): 1.31 fold enrichment (6-mer frequency, TF over GST control) | binding signal (SPIC): 1.35 fold enrichment (6-mer frequency, TF over GST control) | binding signal (ELF4): 1.38 fold enrichment (6-mer frequency, TF over GST control) | binding signal (ELK4): 1.23 fold enrichment (6-mer frequency, TF over GST control) | binding signal (ETV2): 1.36 fold enrichment (6-mer frequency, TF over GST control) | binding signal (ELF3): 1.32 fold enrichment (6-mer frequency, TF over GST control) | binding signal (CRX): 1.14 fold enrichment (6-mer frequency, TF over GST control) | binding signal (ETV1): 1.33 fold enrichment (6-mer frequency, TF over GST control) | binding signal (ERF): 1.32 fold enrichment (6-mer frequency, TF over GST control) | binding signal (ETV3L): 1.28 fold enrichment (6-mer frequency, TF over GST control) | binding signal (ETS2): 1.32 fold enrichment (6-mer frequency, TF over GST control) | binding signal (SPDEF): 1.33 fold enrichment (6-mer frequency, TF over GST control) | binding signal (ETV7): 1.52 fold enrichment (6-mer frequency, TF over GST control) | binding signal (ELF5): 1.23 fold enrichment (6-mer frequency, TF over GST control) | binding signal (ETV3): 1.23 fold enrichment (6-mer frequency, TF over GST control) | binding signal (ETV6): 1.28 fold enrichment (6-mer frequency, TF over GST control)

Source: publication PMC7862700, “An all-to-all approach to the identification of sequence-specific readers for epigenetic DNA modifications on cytosine”
